Consider 49 compounds from PubChem BioAssay AID1851 (National Center for Advancing Translational Sciences (NCATS), 2009).

Out of some 16,000 compounds screened, about 5,100 (32%) were called active. Roughly 25% stayed inconclusive and do not appear here. The list shows a part of the results. Values without a mark were called inactive. The call rests on the fitted dose curve; in most records, active means well fitted curve in the direction sought with a large enough effect; inconclusive means small, poorly fitted or top-dose-only effect, or effect the other way; inactive means no such curve, though single readings can be large or run the other way.
On the % scale 0 is the no-effect control and ±100 the full control effect.

For this test, the target named is Cytochrome P450 3A4 (Homo sapiens) (UniProt P08684). Briefly: Cytochrome panel assay with activity outcomes. The note with it: recombinant CYP, pro-luciferin dealkylation, luminescence, p450-cyp3a4; series mostly up to 57.1 µM; activity, negative = inhibition: at the top concentration.
Chain of Cytochrome P450 3A4 (Homo sapiens) (P08684 whole entry, looked up): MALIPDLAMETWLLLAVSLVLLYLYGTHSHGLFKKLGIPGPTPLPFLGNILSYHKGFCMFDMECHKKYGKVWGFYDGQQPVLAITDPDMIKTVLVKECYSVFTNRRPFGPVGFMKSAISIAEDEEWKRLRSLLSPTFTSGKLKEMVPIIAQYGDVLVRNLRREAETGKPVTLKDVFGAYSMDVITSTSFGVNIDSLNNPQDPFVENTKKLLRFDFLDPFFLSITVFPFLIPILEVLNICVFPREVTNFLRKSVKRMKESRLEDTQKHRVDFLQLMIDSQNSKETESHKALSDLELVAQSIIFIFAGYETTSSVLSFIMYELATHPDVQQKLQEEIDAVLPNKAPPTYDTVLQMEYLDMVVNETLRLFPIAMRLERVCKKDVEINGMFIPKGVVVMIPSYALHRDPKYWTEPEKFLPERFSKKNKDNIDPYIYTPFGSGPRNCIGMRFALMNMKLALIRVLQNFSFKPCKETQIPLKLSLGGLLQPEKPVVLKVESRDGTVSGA
In the case of `CCC1CC2CC(NC(C)=O)C1C2` (centres undefined), the activity, negative = inhibition is 0.468% [at 2.29 µM]. In the case of `CCN1C(=O)[C@H]2[C@H]3[C@H](O)[C@H](O)C/C(=N/O[C@@H]4O[C@@H](COC(C)=O)[C@@H](OC(C)=O)[C@@H](OC(C)=O)[C@H]4OC(C)=O)[C@H]3CC[C@@H]2C1=O`, the activity, negative = inhibition is -8.67% [at 11.4 µM]. In the case of `CN(C)c1nc(-c2ccccc2C(F)(F)F)nc2ccccc12`, the “activity, negative = inhibition” value is -23.4%. On to `NC(N)=NC(=O)c1nc(Cl)c(N2CCCCCC2)nc1N`, for which the “activity, negative = inhibition” value was -23.3%. As to `COC(=O)[C@@]1(Cc2ccc(F)cc2)[C@H]2c3cc(C(=O)N4CCCC4)n(CCN4CNCC4=O)c3C[C@H]2CN1C(=O)c1ccccc1`, the AC50 is 2000 nM (active). Consider `c1cncc(CNc2ncncc2-c2cccnc2)c1`, for which the half-maximal activity concentration (AC50) was 2000 nM (active). Regarding `COc1ccccc1-c1cncnc1NCc1cccc(C)c1`, the AC50 was 100 nM (active).

Take `O=[N+]([O-])c1ccc(C=Nc2ccc(Cl)cc2Cl)s1`: the “activity, negative = inhibition” value was -29.3%. As to `C[C@@H](C(=O)NCc1nc2ccccc2[nH]1)[C@@H]1C[C@@]1(C)[C@@H](NC(=O)OCc1ccccc1)c1ccccc1`, the AC50 is 1000 nM (active). Regarding `Cc1cccc(NC(=S)NNC(=O)CC(C)O)c1C` (centres undefined), the “activity, negative = inhibition” value is -9.46%. Take `C=CCSc1ncccc1C(=O)NCc1ccc(C)cc1`: the AC50 is 11200 nM (active). Take `O=S(=O)(/N=C(\Sc1ccccc1)c1ccccc1)c1ccc(Cl)cc1`: the “activity, negative = inhibition” value is -0.323%. `COc1ncc2ncc(=O)n(C)c2n1`: the “activity, negative = inhibition” value is -13%. `COc1ccc(OC)c2[nH]c(=O)c(CCNC(=O)c3ccc(S(=O)(=O)N4CCCC4)cc3)cc12`: the AC50 is 15800 nM (active). In the case of `Cc1ccc(-n2c(-c3ccccc3)cc(=O)nc2C)cc1`, the “activity, negative = inhibition” value was -14.5%. For `COc1ccccc1NC(=O)CSc1nc2ccccc2cc1Cc1ccccc1`, the AC50 was 2820 nM (active). `COc1ccc(OC)c2[nH]c(=O)c(CCNS(=O)(=O)c3ccc(C)cc3)cc12`: the AC50 was 7940 nM (active).

With `Cc1nc(S(=O)(=O)N(C)c2ccccc2)c(C#N)c(C)c1Cl`, the “activity, negative = inhibition” value was -23.4%. Regarding `Cc1ccc(-n2[nH]c(=O)c3cccnc32)cc1`, the “activity, negative = inhibition” value was -5.23%. `O=C(Nc1ccccc1)N1CCCC2(CCN(C(=O)c3csnn3)CC2)C1`: the concentration at half-maximal activity (AC50) was 15800 nM (active). For `COc1cccc(NC(=O)CSc2nc3ccccc3cc2Cc2ccccc2)c1`, the half-maximal activity concentration (AC50) is 3550 nM (active).

`COC(=O)[C@@]1(Cc2ccc(F)cc2)[C@H]2c3cc(C(=O)N4CCCC4)n(Cc4ccc(Cl)c(C(F)(F)F)c4)c3C[C@H]2CN1C(=O)c1ccccc1`: the AC50 is 2510 nM (active).

On to `O=C(O)c1ccccc1/C=N\N=C1c2ccccc2-c2ccccc21`, for which the activity, negative = inhibition was -13.2% [at 11.4 µM]. With `CCN1CCN(CCC(=O)Nc2cccc(OC)c2)CC1`, the “activity, negative = inhibition” value was -11.5%. Consider `COc1ccc(OC)c2[nH]c(=O)c(CCNC(=O)C3CCCCC3)cc12`, for which the AC50 was 8910 nM (active). As to `COC(=O)c1ccc(OCC2c3cc(OC)c(OC)cc3CCN2C(=O)C2CC2)cc1` (centres undefined), the AC50 is 17800 nM (active). `COc1ccccc1-c1cncnc1NCc1cccnc1`: the concentration at half-maximal activity (AC50) was 501 nM (active). On to `COc1ccc(C(=O)Nc2ccc(NC(=O)c3ccco3)c(Cl)c2)cc1OC`, for which the activity, negative = inhibition was -24% [at 11.4 µM].

For the compound `C[C@@H](C(=O)NCc1cccc2ccccc12)[C@H]1C[C@]1(C)[C@H](NC(=O)OCc1ccccc1)c1ccccc1`, the AC50 is 398 nM (active).

On to `NS(=O)(=O)c1ccc(NC(=O)Nc2cccc3ccccc23)cc1`, for which the activity, negative = inhibition is -6.44% [at 11.4 µM]. Regarding `COc1ccccc1-c1cncnc1NCc1ccccc1`, the AC50 is 251 nM (active).

Turning to `COC(=O)[C@@]1(Cc2ccc(F)cc2)[C@H]2c3cc(C(=O)N(C)C)n(Cc4ccc(C)c(F)c4F)c3C[C@H]2CN1C(=O)c1ccccc1`, the AC50 was 794 nM (active).

In the case of `COc1ccc(OC)c2[nH]c(=O)c(CCNC(=O)COc3ccccc3)cc12`, the AC50 was 10000 nM (active).

As for `CN(C)CCCn1c2ccccc2c2cnccc21`, the activity, negative = inhibition was -22.2% [at 11.4 µM]. For `COc1ccc(NC(=O)N2CCCC3(CCN(C(=O)c4csnn4)CC3)C2)cc1`, the AC50 is 15800 nM (active). In the case of `COC(=O)[C@@]1(Cc2ccccc2)[C@H]2c3cc(C(=O)N4CCCC4)n(Cc4ccc(S(C)(=O)=O)cc4)c3C[C@H]2CN1C(=O)c1ccccc1`, the concentration at half-maximal activity (AC50) is 3160 nM (active).

For `CSc1nncc(-c2ccc(F)c(F)c2)n1`, the “activity, negative = inhibition” value was 13.4%. `COC(=O)c1nn(C23CC4CC(CC(C4)C2)C3)c2c1C(=O)N(c1ccc(F)cc1)C2=O`: the “activity, negative = inhibition” value was -13%. The same measure, in the same setting: to `CCNC(=S)NNC(=O)c1cc(C2CC2)nc2ccccc12` belongs -10.5% [at 2.29 µM]; to `N#Cc1cc(-c2ccc(Cl)cc2)cnc1Sc1ccccc1`, -8.46%.

`Cc1ccc(Sc2cc(Cl)nc(N)n2)cc1`: the “activity, negative = inhibition” value was -5.02%.

Consider `COc1cc(CC(=O)O)c(C(C)=O)cc1OC`, for which the “activity, negative = inhibition” value is 18.7%.

For the compound `O=C(Cn1nnc2ccccc21)N/N=C\C=C\c1ccccc1`, the “activity, negative = inhibition” value was -3.42%. Take `COCCCNC(=O)c1c(NC(=O)c2cccs2)sc2c1CCCC2`: the half-maximal activity concentration (AC50) was 15800 nM (active). For the compound `CCCCCCCCC(=O)N/N=C/c1ccccn1`, the “activity, negative = inhibition” value was -18.3%.

As for `CC(=O)SCC[N+](C)(C)C`, the “activity, negative = inhibition” value is -4.83%. For `Cc1noc(COc2ccc(OCc3nc(C)no3)cc2)n1`, the “activity, negative = inhibition” value was -5.47%. As to `COC(=O)[C@@]1(Cc2ccc(F)cc2)[C@H]2c3cc(C(=O)N(C)C)n(Cc4ccc(Cl)c(C(F)(F)F)c4)c3C[C@H]2CN1C(=O)c1ccccc1`, the AC50 is 2000 nM (active).

Regarding `Cn1cc(C2=C(c3ccc(Cl)cc3Cl)C(=O)NC2=O)c2ccccc21`, the AC50 was 2510 nM (active).

What is called AC50 is the midpoint of the concentration-response curve, whichever way the signal moves.
